Screening data: PubChem BioAssay, National Center for Advancing Translational Sciences (NCATS)
HCV inh – qHTS Assay for Inhibitors of Hepatitis C Virus (HCV). Huh7.5.1 HCVcc-Cre infection, luciferase reporter, 44 h. 340,000 tested, 3.4% active. Potency, µM (highest dose often 41.8 µM), for inactives: at the top dose activity change, negative = inhibition, most hits filed as inhibitors; also: potency is read from the fitted curve at half-maximal effect; % is scaled to controls: 0 for no effect and ±100 for the full control effect
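Antiviral activity was scored by luciferase reporter output from cells infected with HCVcc-Cre (~0.5 moi) in presence of compound, 44 h infection period, cells seeded 1,000/well 4 h prior.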
Shiga toxin inh – A qHTS for Small Molecule Inhibitors of Shiga Toxin; Vero cells, Shiga toxin protein synthesis inhibition reporter; inhibition, % at 38.7 µM; 290,000 tested, 9.2% active; AID 2315, 2010; in the data active = inhibition mostly above about 28%, no sharp cut-off; inactive = mostly below about 43%; also: 0% is about no effect
Pf growth 96h – Primary qHTS for delayed death inhibitors of the malarial parasite plastid, 96 hour incubation; 320,000 tested, 6.9% active; Potency, µM (top dose mostly 28.7 µM), without a hit: at the highest dose activity change, negative = inhibition, actives largely listed as inhibitors; P. falciparum luciferase reporter growth, 96 h; also: potency is read from the fitted curve at half-maximal effect; % is scaled to controls: 0 for no effect and ±100 for the full control effect
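Erythrocytes infected with luciferase-expressing P. falciparum were dispensed at 2% hematocrit and 0.05% parasitemia (final), then incubated with compounds 96 hours at 37 C in 5% CO2. Luminescence after detection reagent addition reported growth.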
AMA1-RON2 inh – qHTS for Inhibitors of AMA1-RON; Towards Development of Antimalarial Drug Lead: Primary Screen | AlphaScreen AMA1-biotinylated RON2 peptide binding | Potency, µM (series often up to 58.2 µM), for the others: at the highest dose activity change, negative = inhibition, most hits filed as inhibitors | 360,000 tested, 0.2% active | AID 720542, 2013;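 also: potency is read from the fitted curve at half-maximal effect; 0% = vehicle wells and -100% = peptide control; nearly all actives have a fitted effect of over 45% in size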
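AMA1 (3D7) with his tag at 25 nM final met compounds first, then biotinylated RON2 peptide at 25 nM; detection used donor plus acceptor beads, 10 µg/mL apiece, read by AlphaScreen after 30 min at room temperature.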
Cycloheximide cs – Cycloheximide Counterscreen for Small Molecule Inhibitors of Shiga Toxin; cell reporter, cycloheximide protein synthesis inhibition counterscreen; max response, %; 300,000 tested, 12% active; in the data active = max response mostly above about 13%, no sharp cut-off; inactive = mostly below about 14%; also: read at 38.3 µM for the half of the compounds with a filed dose; 0% is about no effect
Pf growth 48h – Primary qHTS for delayed death inhibitors of the malarial parasite plastid, 48 hour incubation; P. falciparum luciferase growth in erythrocytes, 48 h; AID 504832, 2011; Potency, µM (top dose mostly 28.7 µM), for inactives: top-dose activity change, negative = inhibition, most hits filed as inhibitors; 310,000 tested, 5.9% active; also: potency is read from the fitted curve at half-maximal effect; % is scaled to controls: 0 for no effect and ±100 for the full control effect
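Compounds are pin-transferred into medium, infected erythrocytes (2% hematocrit, 0.1% parasitemia final) are added, and plates sit one parasite generation at 37 C in 5% CO2. Detection reagent is then added and luminescence measured.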
* hit, by the source's call; ? = inconclusive; . = no result given; [ ] = another dose, or the depositor's remark. A selection: hits, their analogues and other compounds. The true share with any hit is near 21%. Unless noted, calls follow the shape of the dose curve; as a rule, active = well fitted curve in the direction sought with a large enough effect; inconclusive = small, poorly fitted or top-dose-only effect, or another doubt; inactive = no such curve, though single readings can be large; an effect the other way counts as inactive or inconclusive.

SMILES | HCV inh | Shiga toxin inh | Pf growth 96h | AMA1-RON2 inh | Cycloheximide cs | Pf growth 48h
Cc1ccccc1CCNC(=O)C1CCN(S(=O)(=O)c2ccc(-n3cnnn3)cc2)CC1 | 1% | 32 | 13µM* | -12% | 5 | ?
CCc1ccc(-c2nc(NC(=S)NC(=O)c3cccs3)sc2C)cc1 | 13% | -5 | 36% | 17% | -1 | .
COC(=O)c1sc2nc(C)nc(SCC(=O)C(C)(C)C)c2c1C | -21% | 52 | ? | -7% | 38* | -4%
FC(F)(F)c1cnc(Nc2ccc(N3CCOCC3)cc2)c(Cl)c1 | -1% | 3 | 8%[5.75 µM] | ? | -2 | -7%
COc1ccc(NC(=O)CNc2ccc(C#N)cc2)cc1 | -12% | 15 | 3% | 7% | 6 | ?
CCN(CC(=O)Nc1cc(S(=O)(=O)N2CCOCC2)ccc1Cl)Cc1ccccc1 | 7.9µM* | . | 12µM* | 37% | . | 12µM*
FC(F)Oc1ccccc1/C=N/Nc1nc2ccccc2o1 | -11% | 74* | 130% | 23% | 44* | 77%
CCCCCCC(=O)Oc1cccc(C2=CC(=O)CC(C)(C)C2=O)c1 | . | . | . | -19% | . | .
CN1CCN(C(=O)c2cc(COc3ccc(F)cc3Cl)on2)CC1c1ccccc1 (configuration not stated) | ? | 2 | ? | -6% | 9 | ?
O=C(Nc1nccs1)C(=O)c1c[nH]c2ccccc12 | 1% | 146* | . | 26% | 71* | -26%
CC(C)c1nc2cc(C(=O)N3CCNC(=O)C3c3cccc(F)c3)ccc2o1 (configuration not stated) | 3% | 54 | 6% | -2% | 12* | -11%
O=C(CCSc1ccc(Cl)cc1)N1CCCCCC1 | 8% | 61* | 1µM* | 6% | 21* | 143%
CCCn1c(C2CCCN2c2nc(-c3cccc(Br)c3)cs2)nc2ccccc21 (configuration not stated) | ? | -2 | 1.9µM* | 11% | -1 | ?
CCOC(=O)c1cnc2c(C(=O)OC)cccc2c1NCc1ccco1 | 4% | -9 | . | 37% | 6 | ?
O=C(c1ccc(S(=O)(=O)Nc2ccccc2F)cc1)N1CCN(c2ccccc2O)CC1 | 0% | . | ? | -7% | . | ?
C#CC[N+](CC)(CC)CC#Cc1ccccc1 | -14% | -3 | ? | 5% | 8 | ?
CN(C)c1ccc(C(=O)C=Cc2ccc([N+](=O)[O-])cc2)cc1 | . | . | . | -9% | . | .
COc1ccc(OC)c(-c2nn(-c3ccccc3)cc2C(=O)N2CCc3ccccc3C2)c1 | ? | . | ? | -19% | . | 10µM*
COCCn1c(SCC(=O)NC2CCCCC2)nnc1-c1ccncc1 | 1% | -15 | ? | 28% | -5 | 21%
O=c1c2cc(Cl)ccc2[nH]c(=S)n1Cc1ccco1 | ? | 27 | ? | 17% | 3 | 9%
N#C/C(=C/c1ccc(-c2ccc(Br)cc2)o1)C(=O)NC1CCCCC1 | 14µM* | 11 | ? | 31% | -1 | 12%
COc1ccc(/C=C(\C#N)C(=O)OCC(=O)NCc2ccco2)cc1 | 22% | -22 | ? | -14% | -1 | -22%
COC(=O)[C@]1(Cc2ccccc2)N[C@H](c2ccc(-c3ccc(Cl)c(Cl)c3)cc2)[C@@H]2C(=O)N(C)C(=O)[C@@H]21 | ? | . | 9.3µM* | -10% | . | 5.9µM*
CCOC(=O)[C@]12CCC=C1N(Cc1ccc(Cl)cc1Cl)C(=O)[C@H](CC(=O)NCCCOC)C2 | . | . | . | 0% | . | .
CC(NC(=O)c1ccccc1NS(=O)(=O)c1ccc(CCC(=O)O)cc1)c1ccccc1 (configuration not stated) | . | -3 | 5% | 7% | -3 | ?
SMILES | HCV inh | Shiga toxin inh | Pf growth 96h | AMA1-RON2 inh | Cycloheximide cs | Pf growth 48h
S=C(Nc1ccc(Br)cc1)NC1CCCC1 | -3% | 63* | 4% | 9% | 42* | ?
OC(c1ccc(F)c(F)c1)c1nc(-c2csc3ccccc23)cs1 (configuration not stated) | . | . | . | 15% | . | .
COc1cccc(-c2cc(CC3(O)CCN(CCCc4ccccc4)CC3)on2)c1 | 4% | 13 | ? | -3% | 6 | 12µM*
O=C(CC12CC3CC(CC(C3)C1)C2)NC(=S)N1CCCCC1 | 12% | 4 | 9.3µM* | 27% | 7 | -22%
Cc1ccc(Nc2nnc(SCC(=O)Nc3ccc(S(=O)(=O)N4CCOCC4)cc3)s2)cc1 | ? | 111* | . | 6% | 49* | 26%
Cc1c(C(=O)Nc2cc(F)ccc2F)sc2nc3n(c(=O)c12)CCCCC3 | -2% | 31 | ? | -2% | 36* | 104%
Cc1cc(/C=N/NC(=O)c2cccc([N+](=O)[O-])c2)c(C)n1-c1ccccc1 | ? | 25 | -1% | 59% | 34* | 27%
CN(Cc1ccccc1)S(=O)(=O)CCNC(=O)c1ccc2c(c1)OCO2 | 8% | . | 21% | -11% | . | -14%
CCCCCc1nnc(NC(=O)c2ccc(N3CCCC3=O)cc2)s1 | 8% | . | 4% | 22% | . | 9%
CCc1cccc(NS(=O)(=O)c2ccc(-n3cccn3)cc2)c1 | -26% | -4 | 13µM* | 8% | -1 | 26%
CCC1CCCCN1CCCNC(=O)CNC(=O)c1nn(-c2ccc(OC)c(Cl)c2)c(=O)c2ccccc12 (configuration not stated) | ? | -12 | ? | -12% | -3 | 5.2µM*
O=C(c1ccccc1)N1CCN(c2ncnc3c2cnn3-c2ccccc2)CC1 | 10µM* | 17 | -26% | 0% | 14 | ?
COc1cccc(CN2CCNC(=O)C2CC(=O)NCC(C)(C)N2CCOCC2)c1OC (configuration not stated) | -13% | 16 | 10µM* | 24% | -1 | 3%
CC(=O)c1ccc(-c2nc3ccccc3n2C)o1 | -13% | 57* | 122% | 0% | 36* | 99%
COc1ccccc1C(CNC(=O)c1ccc(C)c(S(=O)(=O)N2CCCCC2)c1)N1CCCC1 (configuration not stated) | 3% | . | 10µM* | -1% | . | ?
